PubChem BioAssay AID1159580 (chemical genetic matrix, 2015)
Where “and” joins values, the source holds several entries; their conditions need not be identical. Equal entries are not always repeated. Among all 5,500 compounds or so, about 2,000 (36%) were called active. About 18% were inconclusive and are not listed. No stated cut-off is given here; in the data, active means normalized growth mostly below about 0.91 (no sharp cut-off); inconclusive means no clear call, values can overlap the other calls; inactive means mostly above about 0.92. This is one part of the list.

Assay: chemical genetic growth profiling, strain panel (AID 1159580);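 further: tested at 20 µM; growth read once vehicle control cultures reached saturation at 30 °C; 1 = growth at the plate median or of vehicle wells; lower values mean less growth of the strain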
Details: S. cerevisiae deletion strains, growth OD

Measured: normalized growth

O=C1CC2OCC=C3CN4CC[C@]56c7ccccc7N1C5[C@H]2[C@H]3CC46 (some centres not stated)
inactive: locus YAL013W, strain DEP1, hits give low values 1 | locus YAL021C, strain ccr4, hits give low values 1.03 | locus YAL026C, strain drs2, hits give low values 1.03 | locus YAL030W, strain snc1, hits give low values 1.01 | locus YBL061C, strain skt5, hits give low values 1.01 | locus YBR009C, strain hhf1, hits give low values 1.02 | locus YBR021W, strain FUR4, hits give low values 1.01 | locus YBR023C, strain chs3, hits give low values 1.03 | locus YBR171W, strain sec66, hits give low values 1.03 | locus YBR229C, strain ROT2, hits give low values 1 | locus YBR231C, strain swc5, hits give low values 1.02 | locus YBR279W, strain paf1, hits give low values 1.03 | locus YCL011C, strain gbp2, hits give low values 1.03 | locus YCL016C, strain dcc1, hits give low values 1.03 | locus YCL029C, strain bik1, hits give low values 1 | locus YCL061C, strain MRC1, hits give low values 1.02 | locus YCL069W, strain vba3, hits give low values 1.02 | locus YCR088W, strain abp1, hits give low values 1.03 | locus YDL005C, strain med2, hits give low values 1.03 | locus YDL035C, strain GPR1, hits give low values 1.01 | locus YDL040C, strain nat1, hits give low values 1.03 | locus YDL074C, strain BRE1, hits give low values 1.02 | locus YDL101C, strain DUN1, hits give low values 1.01 | locus YDL134C, strain PPH21, hits give low values 1.01 | locus YDL185W, strain tfp1, hits give low values 0.983 | locus YDL192W, strain arf1, hits give low values 1 | locus YDR001C, strain nth1, hits give low values 1.03 | locus YDR069C, strain doa4, hits give low values 1.02 | locus YDR101C, strain arx1, hits give low values 0.992 | locus YDR137W, strain rgp1, hits give low values 1.05 | locus YDR150W, strain NUM1, hits give low values 1.01 | locus YDR159W, strain sac3, hits give low values 1.01 | locus YDR162C, strain NBP2, hits give low values 1.01 | locus YDR195W, strain ref2 1.1 | locus YDR297W, strain sur2, hits give low values 1.02 | locus YDR318W, strain mcm21, hits give low values 0.999 | locus YDR334W, strain swr1, hits give low values 1.01 | locus YDR335W, strain msn5, hits give low values 1.03 | locus YDR388W, hits give low values 1 | locus YDR392W, strain spt3, hits give low values 1.03 | locus YDR502C, strain sam2, hits give low values 1 | locus YEL003W, strain gim4, hits give low values 1.02 | locus YEL037C, strain rad23, hits give low values 1.03 | locus YEL061C, strain CIN8 (second series), hits give low values 1.02 | locus YEL061C, strain CIN8, hits give low values 1.01 | locus YER015W, strain faa2, hits give low values 1.03 | locus YER016W, strain bim1, hits give low values 1.02 | locus YER110C, hits give low values 0.996 | locus YER111C, strain swi4, hits give low values 1 | locus YER155C, strain BEM2 (second series), hits give low values 1.04 | locus YER155C, strain BEM2, hits give low values 1.02 | locus YER167W, strain BCK2, hits give low values 1.01 | locus YFR010W, strain ubp6, hits give low values 1.02 | locus YGL078C, strain dbp3, hits give low values 0.99 | locus YGL086W, strain mad1, hits give low values 0.998 | locus YGL167C, strain pmr1, hits give low values 1.02 | locus YGL173C, strain kem1, hits give low values 1.02 | locus YGL227W, strain vid30, hits give low values 1.03 | locus YGL240W, strain doc1, hits give low values 1.01 | locus YGL248W, strain PDE1, hits give low values 1.01 | locus YGL253W, strain hxk2, hits give low values 1.01 | locus YGR078C, strain PAC10, hits give low values 1.01 | locus YGR135W, strain pre9, hits give low values 0.982 | locus YGR229C, strain SMI1, hits give low values 1.03 | locus YGR252W, strain gcn5, hits give low values 0.914 | locus YHR013C, strain ard1, hits give low values 1.01 | locus YHR027C, strain rpn1, hits give low values 1.03 | locus YHR030C, strain SLT2, hits give low values 1 and 0.976 | locus YHR079C, strain IRE1 (second series), hits give low values 0.997 | locus YHR079C, strain IRE1, hits give low values 0.864 | locus YHR094C, strain hxt1, hits give low values 0.995 | locus YHR129C, strain ARP1, hits give low values 1.03 | locus YHR142W, strain chs7, hits give low values 1.03 | locus YHR200W, strain rpn10, hits give low values 1 | locus YIL066C, strain RNR3, hits give low values 1.01 | locus YIL073C, strain SPO22, hits give low values 1.02 | locus YIL125W, strain kgd1, hits give low values 1 | locus YIR030C, strain dcg1, hits give low values 1 | locus YJL092W, strain hpr5, hits give low values 1.02 | locus YJL095W, strain BCK1 (second series), hits give low values 1.03 | locus YJL095W, strain BCK1, hits give low values 1 and 0.974 | locus YJL115W, strain asf1, hits give low values 1 | locus YJL129C, strain trk1, hits give low values 1.05 | locus YJL134W, strain LCB3, hits give low values 1.01 | locus YJL154C, strain vps35, hits give low values 1.01 | locus YJL164C, strain tpk1, hits give low values 1.03 | locus YJL166W, strain qcr8, hits give low values 1.02 | locus YJL168C, strain set2, hits give low values 1 | locus YJL187C, strain SWE1 (second series), hits give low values 1.01 | locus YJL187C, strain SWE1, hits give low values 1.03 | locus YJR043C, strain POL32, hits give low values 0.997 | locus YJR066W, strain TOR1, hits give low values 0.961
